In the library only some 3.1% were active in any assay of this set; here they are far more common.
miR-122 sensor = inhibitors of miR-122 in Huh7 cells. Huh7 miR-122 Renilla luciferase sensor, 48 h; neutral wells = 0, positive control = 100. activation (reporter increase), % at 12.5 µM. 340,000 tested, 0.3% active. AID 602342;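 active means mean replicate activation score at least 90 and every replicate individually at or above 90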;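 further: higher luciferase means less miR-122 activity so hits act as miR-122 inhibitors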
EWS-Fli inh = blocks EWS/Fli oncoprotein-driven transcription. A673 NR0B1-luciferase reporter, viability-normalised. inhibition, % at 12.6 µM. 350,000 tested, 0.67% active. AID 651661;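 active means mean inhibition of at least 50% after viability correction, with every replicate also passing that limit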;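 further: firefly luciferase signal divided by Alamar Blue viability fluorescence both relative to DMSO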
INS-1E GSIS act = GLuc luminescence reporter in INS-1E cells, primary screen for activators of glucose-dependent secretion of insulin | AID 743287 | INS-1E GLuc reporter insulin secretion, 2-3 h | 370,000 tested, 0.61% active | activation, % at 16.6 µM;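 active means lowest replicate activation of at least 40%, so every replicate reaches that level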;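 further: 0% = median of neutral control wells and 100% = median of IBMX positive control wells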
Env fusion inh = inhibitors of HIV Env-mediated cell fusion | inhibition, % at 12.3 µM | 360,000 tested, 1.1% active | HeLa-JRFL Env/CEM21 cell fusion, luciferase | AID 651610;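 active means mean replicate inhibition score of at least 50 and every replicate individually at or above 50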;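 further: 0% = plate neutral controls and 100% = maraviroc near 300 nM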
PAX8 reporter = inhibitors of PAX8 transcriptional activity in RMG-I cells | RMG-I TPO-luciferase reporter, SteadyGlo, 24 h | inhibition, % at 12.6 µM | 360,000 tested, 1.2% active | AID 652154;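 active means mean replicate inhibition at least 60% with every replicate also reaching 60%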;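 further: luciferase light reporting Pax8 driven TPO promoter activity; plate controls were median of neutral control wells for no effect and mitoxantrone controls for full effect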
C2C12 statin = suppressors of simvastatin-induced myotoxicity in C2C12 myotubes. 330,000 tested, 0.78% active. AID 602340. ATP luminescence, 48 h; scaled: DMSO 0, geranylgeraniol control 100. rescue of ATP level, % at 7.49 µM;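 active means mean ATP rescue above about 67%, or every replicate alone reaching that limit, limit read from the data, passing the limit was not always enough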;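 further: myotubes were challenged with 10 µM simvastatin during compound exposure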
* hit, by the source's call; ! = not active in a repeat; [ ] = remark or other dose.

For Cc1ccc(C)c(/C=N/NC(=S)NCCc2ccccc2)c1 the results were miR-122 sensor -3, Env fusion inh -160, PAX8 reporter 3 and C2C12 statin 133*.
CCNc1nn2ccccc2c1/C=C(\C#N)C(=O)OCC was read as miR-122 sensor -6, EWS-Fli inh -15, INS-1E GSIS act 66*, Env fusion inh -19, PAX8 reporter -9 and C2C12 statin -5.
For O=C(Nc1ncn[nH]1)c1c(Cl)ccc(Cl)c1Cl the results were miR-122 sensor 7, Env fusion inh -165 and C2C12 statin 153*.
`Cc1nc2sccn2c1-c1csc(NCc2ccccc2)n1` gave miR-122 sensor -3, Env fusion inh 95* and C2C12 statin -37.
For COCC(=O)Nc1ccc2c(c1)OC[C@H](C)N(C(=O)C1CCCC1)C[C@H](C)[C@H](OC)CN(C)C2=O the results were miR-122 sensor -16[16.7 µM], EWS-Fli inh -4, INS-1E GSIS act -12, Env fusion inh 5[16.7 µM], PAX8 reporter 0 and C2C12 statin -17.
`CN1c2ccc(-c3cccc(C#N)c3)cc2[C@@H]2[C@@H](CCN2C(=O)c2ccc(F)cc2)[C@@H]1CO` gave miR-122 sensor -4[16.7 µM], EWS-Fli inh 14, INS-1E GSIS act -14, PAX8 reporter -3 and C2C12 statin 32.
Cc1cc(C(=O)Nc2cccc3c2O[C@H](CN(C)C(=O)Nc2ccccc2)[C@H](C)CN([C@@H](C)CO)C3=O)n(C)n1 was read as miR-122 sensor 5[16.7 µM], EWS-Fli inh -3, INS-1E GSIS act 0, PAX8 reporter -17 and C2C12 statin -6.
For C[C@@H]1CN([C@H](C)CO)S(=O)(=O)c2ccc(C3=CCCC3)cc2O[C@H]1CN(C)C(=O)C1CCOCC1 the results were miR-122 sensor 11[16.7 µM], EWS-Fli inh 4, INS-1E GSIS act 0, Env fusion inh -9[16.7 µM], PAX8 reporter -42 and C2C12 statin -15.
For C[C@H]1CN([C@@H](C)CO)C(=O)Cc2cc(NC(=O)Cc3cn(C)c4ccccc34)ccc2O[C@H]1CN(C)Cc1ccc(Cl)c(Cl)c1 the results were miR-122 sensor -5[16.7 µM], EWS-Fli inh -2, INS-1E GSIS act -8, Env fusion inh -12[16.7 µM] and C2C12 statin 60.
Screening C[C@@H]1CN([C@H](C)CO)C(=O)Cc2cc(NC(=O)CCCCCC(=O)Nc3ccccc3N)ccc2O[C@@H]1CN(C)Cc1ccccc1 returned miR-122 sensor 9[16.7 µM], EWS-Fli inh -26, INS-1E GSIS act 22, Env fusion inh 9[16.7 µM], PAX8 reporter 12 and C2C12 statin inconclusive.
Screening CCCNC(=O)N(C)C[C@@H]1Oc2ncc(-c3ccccc3)cc2C(=O)N([C@H](C)CO)C[C@@H]1C returned miR-122 sensor -8[16.7 µM], EWS-Fli inh -2, INS-1E GSIS act 11, Env fusion inh 13[16.7 µM] and C2C12 statin 24.
Screening COc1ccc(C)cc1-n1cnc2sc(C)c(C)c2c1=O returned miR-122 sensor -5, EWS-Fli inh 19, INS-1E GSIS act 16, Env fusion inh 38, PAX8 reporter -14 and C2C12 statin 11.
CC(=O)N(C)C[C@@H]1Oc2cc(C#CC3CCCC3)ccc2S(=O)(=O)N([C@H](C)CO)C[C@@H]1C was read as miR-122 sensor 0[16.7 µM], EWS-Fli inh 13, INS-1E GSIS act -8, Env fusion inh 1[16.7 µM], PAX8 reporter 5 and C2C12 statin 52.
`C=C[C@H](COC(C)=O)N(C(=O)OC(C)(C)C)S(=O)(=O)c1ccc(Br)cc1` gave EWS-Fli inh -5, Env fusion inh 2[16.7 µM] and PAX8 reporter 3.
CCCNC(=O)C[C@@H]1C[C@H]2c3cc(NC(=O)Nc4ccc(F)cc4)ccc3O[C@H]2[C@@H](CO)O1 was read as miR-122 sensor -6[16.7 µM], EWS-Fli inh 4, INS-1E GSIS act 24, Env fusion inh -22[16.7 µM], PAX8 reporter -6 and C2C12 statin 4.
For COc1ccccc1S(=O)(=O)N1CC[C@@H]2[C@@H](CO)Nc3ccc(-c4ccccc4)cc3[C@@H]21 the results were miR-122 sensor 25[16.7 µM], EWS-Fli inh 7, INS-1E GSIS act 9, PAX8 reporter 70* and C2C12 statin -35.
`C[C@@H]1CN([C@H](C)CO)C(=O)c2cc(C#Cc3ccccc3)cnc2O[C@H]1CN(C)S(=O)(=O)c1ccccc1F` gave miR-122 sensor -3[16.7 µM], EWS-Fli inh 7, INS-1E GSIS act -7, Env fusion inh 41[16.7 µM], PAX8 reporter 29 and C2C12 statin 15.
`Cc1c(NC(=O)C(Sc2ccccc2)c2ccccc2)cccc1[N+](=O)[O-]` (configuration not stated) gave miR-122 sensor -1 and C2C12 statin 112*.
For CCOc1cccc(-c2nnc3sc(C4CCCCC4)nn23)c1 the results were miR-122 sensor 0, Env fusion inh 96* and C2C12 statin -4.
`CCc1c(C(=O)NC2CCCCC2)[nH]c(C)c1C(C)=O` gave miR-122 sensor 212*, Env fusion inh -75 and C2C12 statin 0.
COc1cc(CSc2nnnn2-c2ccc(C)cc2)cc(OC)c1OC was read as miR-122 sensor -4, Env fusion inh 95* and C2C12 statin -21.
Screening NC(=O)c1ccc(N2CCN(c3ccc(O)cc3)CC2)c([N+](=O)[O-])c1 returned INS-1E GSIS act 6, Env fusion inh 66* and PAX8 reporter 9.
For O=C(O)CCC(C(=O)O)n1c(O)c(C2=c3ccccc3=NC2=O)sc1=S (configuration not stated) the results were miR-122 sensor 1, Env fusion inh -18 and C2C12 statin 112*.
For C[C@@H]1CN([C@H](C)CO)C(=O)Cc2cc(NC(=O)NC3CCCCC3)ccc2O[C@H]1CN(C)CC1CC1 the results were miR-122 sensor 2[16.7 µM], EWS-Fli inh -4, INS-1E GSIS act -11, Env fusion inh -3[16.7 µM] and C2C12 statin 0.
CC1(C)Cc2c(ccc3ccccc23)C(=O)N1 was read as miR-122 sensor 4, Env fusion inh 80* and C2C12 statin 9.
For C[C@@H]1CN([C@@H](C)CO)C(=O)c2cccc(NS(=O)(=O)c3ccc(Cl)cc3)c2O[C@@H]1CN(C)Cc1ccc(-c2ccccc2)cc1 the results were miR-122 sensor -9[16.7 µM], EWS-Fli inh 16, INS-1E GSIS act -16, Env fusion inh 26[16.7 µM], PAX8 reporter 65* and C2C12 statin -7.
For O=C(NCCc1ccccc1)[C@H]1[C@H](CO)[C@H]2Cn3c(cccc3=O)[C@@H]1N2C(=O)C1CC1 the results were EWS-Fli inh 2, INS-1E GSIS act 8 and C2C12 statin 3.

High-throughput results: PubChem BioAssay, Broad Institute
